# Among all 48,000 compounds or so, about 13,000 (27%) showed an effect of 50% or more. This is one part of the list.
# Tested on: Wolbachia pipientis
# Test: Anti-Wolbachia Cell-Based Screen
# Type: functional
# Design: scale not given: in the data most compounds retested in dose-response had high values
# Details: 5 µM
row,Structure (SMILES),Percent Effect [%]
1,Cc1cnn(C2CN(Cc3nc(C(C)(C)C)no3)C2)c1,-1.752
2,CC(C)CN1C(=O)CO[C@@H]2CN(C(=O)C3CCOCC3)C[C@H]21,-22.5
3,CCc1nnsc1C(=O)N(C)Cc1ccco1,13.36
4,Cc1c(C2CC2)n[nH]c1NC(=O)C1CCCN(C(=O)NCC(C)C)C1 (stereo not given),117.7
5,CC(c1ccccc1)N(C)C(=O)CN1CCN(c2cnccn2)CC1 (stereo not given),-4.354
6,Cn1cc(CNC2CCc3ncnn3C2)c(-c2cccnc2)n1 (stereo not given),-2.662
7,Cc1cnn(CC2CCCCN2C(=O)Cc2csc(C)n2)c1 (stereo not given),1.923
8,Cc1cc(=O)n2nc(Oc3ccc(C#N)cc3Cl)sc2n1,80.29
9,COC[C@@]12CC[C@@H](N3CCOCC3)C[C@H]1CCN(c1ncccc1C)C2,-3.262
10,Cc1ccc(C(CNCc2ccncc2)N2CCOCC2)s1 (stereo not given),-8.996
11,CC(Cn1cccn1)NC(=O)Nc1cccnc1 (stereo not given),-4.722
12,COc1ccc(-n2nnc(C(N)=O)n2)cc1,106.9
13,CCN(C)c1ccc(C(=O)N(CCOC)Cc2ccccn2)cc1,-4.982
14,CN1CCC(Cc2noc(-c3cccc(OCC(N)=O)c3)n2)CC1,14.54
15,O=C(NCCC(=O)N1CCCc2ccccc21)c1ccc(F)cc1F,138.5
16,CCOc1ccc(Cl)c(C(=O)N2CCN(CCO)CC2)n1,-4.151
17,O=C(NCCNc1ncccn1)C1CCN(C(=O)C2CC2)CC1,7.876
18,Cn1cnc(S(=O)(=O)N2CCO[C@H]3[C@@H](OCC4CC4)CC[C@@H]32)c1,-7.379
19,O=C(CCc1ccsc1)NS(=O)(=O)Cc1ccon1,-50.57
20,CSc1ccc(NCC(=O)NCC(=O)N2CCCC2)cc1F,-3.658
21,Cl.NCC(=O)N1CCCC1c1n[nH]cc1-c1ccccc1F (stereo not given),132.3
22,COCCC(=O)N(Cc1cccnc1)CC1CCN(C2CCCC2)CC1,-4.098

row,Structure (SMILES),Percent Effect [%]
1,N#Cc1c(N)nc2c(c1-c1cnc(N3CCCC3)nc1)COCC2,84.51
2,Cc1cc(CNC(=O)CC2CN(C(=O)OC(C)(C)C)C2)ccc1F,-41.83
3,O=C(c1ccccc1)N1CCN(C2CCc3ccc(F)cc32)CC1 (stereo not given),-8.707
4,CC(C)C(C)N(C)Cc1nnc(-c2ccc(Br)s2)o1 (stereo not given),27.84
5,CS(=O)(=O)c1cccc(S(=O)(=O)NC(=O)CCC2CCCCC2)c1,-13.77
6,N#Cc1ccc(CSCCN2CCOCC2)cc1,-1.754
7,CCC(C(=O)NC)N(c1cccc(C)c1)S(C)(=O)=O (stereo not given),11.36
8,Cc1ccc(CN2CCn3cc(CN4CCN(C)CC4)nc3C2)cc1.O=C(O)C(F)(F)F.O=C(O)C(F)(F)F.O=C(O)C(F)(F)F,108
9,COc1ccc(S(=O)(=O)N2C[C@@H]3CN(C)CCO[C@@H]3C2)cc1,104.2
10,CC(C)c1cc(NCC2(N3CCOCC3)CCCCC2)ncn1,-13.37
11,Cc1cc(NC(=O)NC(C)CO)ccc1OCC(F)(F)F (stereo not given),-7.879
12,CNC(=O)[C@@]12CCCN(c3ncccn3)[C@@H]1CN(C(=O)NC(C)C)C2,-11.1
13,Cc1cc(Nc2cnccn2)cc(C2CCCN2)n1 (stereo not given),103.5
14,CCN(CC)CCNCC1CCOC(C)(C)C1 (stereo not given),101.9
15,CCc1sc(-c2nnc(CNC(C)Cn3cccn3)o2)cc1C (stereo not given),-4.192
16,O=C(O)C1(n2ccc(-c3ccco3)n2)CCN(Cc2ccsc2)CC1,105.5
17,COC(=O)c1ccc(S(=O)(=O)NCC(O)c2sccc2C)cc1 (stereo not given),1.544
18,Cc1noc(-c2ccc(N(C)Cc3ccncc3C)nc2)n1,-8.712
19,CCCC(C#N)NC(=O)Cc1csc(CC)n1 (stereo not given),-2.381
20,Cc1cc(C)nc(N2CCN(C(=O)c3ccc(C4CCCO4)s3)CC2)n1 (stereo not given),6.831
21,N[C@H]1CN(C(=O)c2ccccc2OCCc2ccccc2)C[C@@H]1C1CC1,18.87
22,CCn1ccnc1CN(C)C1CCCN(CCCc2ccccc2)C1 (stereo not given),28.9

row,Structure (SMILES),Percent Effect [%]
1,CCn1cc(NC(=O)C2CCN(CC(=O)N3CCOCC3)CC2)cn1,-4.13
2,CC1c2ncc(COCC3CCOCC3)n2CCN1C(=O)c1ccoc1 (stereo not given),2.746
3,N#Cc1cnc2ccccc2c1N1CCN(C(=O)C2CCC2)CC1,4.022
4,Cc1cccc(CNCC2COC3(CCCCC3)O2)c1C (stereo not given),5.002
5,CC(C)Sc1ccc(C(C)NC(=O)CNS(C)(=O)=O)cc1 (stereo not given),-8.082
6,CS(=O)(=O)NC1CCN(C(=O)NCCNc2ccccn2)CC1,2.154
7,Cc1nnc(N2CC[C@H](OCC3CC3)[C@@H](Cc3ccccc3)C2)s1.O=C(O)C(F)(F)F,-12.39
8,CCCn1[nH]cc/c1=N\C(=O)CN1CCOC(Cn2cc(C)cn2)C1 (stereo not given),12.63
9,Cc1cccc(CN2CCc3ncnc(C4CC4)c3CC2)n1.O=C(O)C(F)(F)F,113.1
10,CN(C)c1cnnc(N2CCN(C(=O)CCC3CCCCC3)CC2)c1,3.23
11,CCS(=O)(=O)N1CCC2(CCN(C(=O)c3cccs3)CC2)CC1,97.57
12,CN(Cc1ccc2nsnc2c1)CC1(O)CCNC1 (stereo not given),4.818
13,COC(=O)N1CC(C)=C(C)CN1C(=O)Nc1cccc(Cl)c1,127.6
14,Cc1oc(C(C)C)cc1C(=O)N1C[C@H]2CC[C@@H]1CN(S(=O)(=O)N(C)C)C2,1.683
15,CNC(=O)CN1CCOC(c2cccc(N)n2)C1 (stereo not given),126.4
16,COc1ccc(Cc2noc(-c3ccc(NC(C)CO)nc3)n2)cc1 (stereo not given),5.885
17,COc1cccc(C2CCCN2C(=O)c2ccc(=O)n(C)c2)c1 (stereo not given),0.747
18,Cc1nccn1CCCNC(=O)C1CCCCN1Cc1ccncc1 (stereo not given),-5.862
19,c1ccc(-c2nc(CN3CCn4c(nnc4C4CC4)C3)no2)cc1,-9.405
20,COc1ccc2c(C)c(C(=O)NCC3CN(S(C)(=O)=O)CCO3)oc2c1 (stereo not given),-45.67
21,Cn1cc(C[C@H]2[C@@H](O)CCN2C(=O)C2CC=CC2)cn1,-1.047
